According to PubChem BioAssay (NCATS):
Inconclusive results are not listed. Values without a mark were called inactive. The call rests on the fitted dose curve; in most records, active means well fitted cell-killing curve with a large enough effect; inconclusive means small, poorly fitted or top-dose-only effect; inactive means flat fitted curve, though single readings scatter.

Assay: Cell Viability - LYMP2-024 (AID 988);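 further: plate controls were DMSO only for no effect and 92 µM tetraoctylammonium bromide for full effect; nearly all actives have a fitted effect of over 60% in size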
Conditions: LYMP2-024 lymphoblastoid cell viability; series mostly up to 92.2 µM; activity change, negative = cytotoxicity: at the top concentration
Excerpt: NIH Chemical Genomics Center [NCGC]
NIH Molecular Libraries Screening Centers Network [MLSCN]
National Institutes of Environmental Health Sciences [NIEHS]
National Toxicology Program [NTP]
We have developed a 1536-well cell-based assay for quantitative high throughput screening (qHTS) against a number of cell lines to determine in vitro cytotoxicity of small molecules. This particular assay uses a human lymphoblastoid cell line (LYMP2-024) purchased from Coriell Institute for Medical Research.
NCGC Assay Protocol Summary:
The CellTiter-Glo luminescent cell viability assay (Promega) is a homogeneous method to measure the number of viable cells in culture. The end point readout of this assay is based on quantitation of intracellular ATP, an indicator of metabolic activity, using the luciferase reaction. Luciferase catalyzes the oxidation of beetle Luciferin to oxyluciferin and light in the presence of ATP. The luminescent signal is proportional to amount of ATP present.
Using the CellTiter-Glo luminescent cell viability assay, the amount of cellular ATP was measured in the lymphoblastoid cell line with complete culture medium following compound treatment for 24 hours. The assay was performed in opaque white Kalypsys 1536-well plates. In the screen, tetraoctylammonium bromide was used as positive control. Library compounds were measured for their ability to cause acute toxicity in the cell line, as reflected by a decrease in intracellular ATP levels, in a concentration-dependent manner. […] AC50 values were determined from concentration-response data modeled with the standard Hill equation.
qHTS protocol for CellTiter Glo lymphoblastoid cellular assay
[Step] [Parameter] [Value] [Description]
1. Reagent; 5 uL; 2500 lymphoblastoid cells/well
2. Time; 5 hr; 37 C incubation
4. Controls; 23 nL; Tetraoctylammonium bromide 6.4pM to 92 uM
5. Time; 24 hr; 37 C incubation
6. Reagent; 5 uL; CellTiter Glo reagent
7. Time; 30 min; Room Temperature
8. Detection; Luminescence; Viewlux plate reader
Keywords: cell viability, cytotoxicity, lymphoblastoid cell line, luminescence, NTPHTS, NTPHTS_NCGC, NIEHS, DSSTox, MLSMR, MLSCN, NIH Roadmap, qHTS, NCGC
In the case of `C=CCCC#N`, the “activity change, negative = cytotoxicity” value is reported as -4.23%. In the case of `CC(C)CC(C)N` (stereo not given), the “activity change, negative = cytotoxicity” value is reported as 2.19%. For `CCCCOCC1CO1` (stereo not given), the “activity change, negative = cytotoxicity” value was 1.19%. In the case of `CCOP(=S)(OCC)SCCSCC`, the “activity change, negative = cytotoxicity” value is reported as -1.79%. In the case of `Clc1ccc(C(c2ccccc2Cl)C(Cl)(Cl)Cl)cc1` (stereo not given), the “activity change, negative = cytotoxicity” value is reported as -9.85%. For `CN(C)C(=O)Cl`, the “activity change, negative = cytotoxicity” value was -20.3%. With `O=[N+]([O-])c1ccc(Cl)cc1` the “activity change, negative = cytotoxicity” value was -25.4%. In the case of `CC1CC(=O)O1` (stereo not given), the “activity change, negative = cytotoxicity” value is reported as -4.08%. For `Oc1c(Cl)cccc1Cl`, the “activity change, negative = cytotoxicity” value was 4.77%. With `O=NN1CCCCC1` the “activity change, negative = cytotoxicity” value was -5.89%. In the case of `Oc1cc(Cl)cc(Cl)c1`, the “activity change, negative = cytotoxicity” value is reported as -8.63%. With `O=Cc1ccc(Cl)cc1Cl` the “activity change, negative = cytotoxicity” value was -0.303%. In the case of `ClCC(Br)CBr` (stereo not given), the “activity change, negative = cytotoxicity” value is reported as -14.3%. In the case of `ClC(Cl)c1ccccc1`, the “activity change, negative = cytotoxicity” value is reported as -0.12%. For `O=Cc1ccc2c(c1)OCO2`, the “activity change, negative = cytotoxicity” value was 1.39%. For `Nc1ccc(-c2ccccc2)cc1`, the “activity change, negative = cytotoxicity” value was -9.89%. With `CC(C)[C@]12CC(=O)[C@H](C)[C@H]1C2` the “activity change, negative = cytotoxicity” value was -5.17%. In the case of `CC(C)(C)C(O)(CCc1ccc(Cl)cc1)Cn1cncn1` (stereo not given), the “activity change, negative = cytotoxicity” value is reported as -24%. With `Clc1ccccc1` the “activity change, negative = cytotoxicity” value was -9.07%. In the case of `CCCCCOC(=O)c1ccccc1C(=O)OCCCCC`, the “activity change, negative = cytotoxicity” value is reported as -13.5%. For `Nc1ccc(Oc2ccc(N)cc2)cc1`, the “activity change, negative = cytotoxicity” value was -8.47%. In the case of `CC(=O)NNc1ccccc1`, the “activity change, negative = cytotoxicity” value is reported as -1.5%. With `CC(C)CON=O` the “activity change, negative = cytotoxicity” value was -6.73%. For `CCC[N+](=O)[O-]`, the “activity change, negative = cytotoxicity” value was -2.17%. For `Cl/C=C/CCl`, the “activity change, negative = cytotoxicity” value was -5.42%. For `O=[N+]([O-])c1ccccc1CCl`, the “activity change, negative = cytotoxicity” value was -24.9%. For `CSSC`, the “activity change, negative = cytotoxicity” value was -1.25%. With `CCN(CC)N=O` the “activity change, negative = cytotoxicity” value was -3.63%. For `ClC(Br)Br`, the “activity change, negative = cytotoxicity” value was -9.46%. In the case of `O=C(O)c1cccc(Cl)c1`, the “activity change, negative = cytotoxicity” value is reported as 4.59%. In the case of `Cc1cc(-c2ccc(N)c(C)c2)ccc1N`, the “activity change, negative = cytotoxicity” value is reported as -8.98%. With `Nc1ccc(-c2ccc(N)c(Cl)c2)cc1Cl` the “activity change, negative = cytotoxicity” value was -34.6%. In the case of `O=P(OCCCl)(OCCCl)OCCCl`, the “activity change, negative = cytotoxicity” value is reported as -0.491%. With `Nc1cccc(Cl)c1` the “activity change, negative = cytotoxicity” value was 3.49%. In the case of `Cc1coc2c1CCC(C)C2` (stereo not given), the “activity change, negative = cytotoxicity” value is reported as -9.86%. With `CCCCCc1cc(O)cc(O)c1` the “activity change, negative = cytotoxicity” value was -8.66%. With `CN(C)c1ccccc1` the “activity change, negative = cytotoxicity” value was 7.82%. With `NNC(N)=S` the “activity change, negative = cytotoxicity” value was -12.4%. With `N#CCc1ccccc1` the “activity change, negative = cytotoxicity” value was -7.39%. With `Cl/C=C\Cl` the “activity change, negative = cytotoxicity” value was -6.55%.
